Laboratory results published in the supplement of paper PMC10849652.
About 7,900 targets were measured; listed, in parts, are those with a hit and a random draw of the rest. About 0.6% of all pairs of compound and target were hits.

Compound: CNCc1ccc(-c2[nH]c3cc(F)cc4c3c2CCNC4=O)cc1 [rucaparib]
Assay: log2 fold change, soluble protein after heating vs DMSO (PISA); higher = thermal stabilisation; K562 cells, 10 uM, 30 min; active = over 0.2 and 3.5 SD of the protein, either way, in both replicates (recomputed)
In short: (§1)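 Thermal stability values are relative to control samples and come from duplicates. They are expressed as log2 fold changes. For measurement, K562 cells (2×10^6 cells/mL) received 10 μM compound for 30 min, and aliquots were heated for 3 min over 48°C-58°C, pooled, and extracted at 4°C in PBS with 0.5% NP-40. Soluble protein, the supernatant after 21,000xg for 90 min, was quantified by TMTpro 16plex LC-MS/MS with equalised channel sums.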

Chain of UniProt Q13423 (Q13423 whole entry, looked up): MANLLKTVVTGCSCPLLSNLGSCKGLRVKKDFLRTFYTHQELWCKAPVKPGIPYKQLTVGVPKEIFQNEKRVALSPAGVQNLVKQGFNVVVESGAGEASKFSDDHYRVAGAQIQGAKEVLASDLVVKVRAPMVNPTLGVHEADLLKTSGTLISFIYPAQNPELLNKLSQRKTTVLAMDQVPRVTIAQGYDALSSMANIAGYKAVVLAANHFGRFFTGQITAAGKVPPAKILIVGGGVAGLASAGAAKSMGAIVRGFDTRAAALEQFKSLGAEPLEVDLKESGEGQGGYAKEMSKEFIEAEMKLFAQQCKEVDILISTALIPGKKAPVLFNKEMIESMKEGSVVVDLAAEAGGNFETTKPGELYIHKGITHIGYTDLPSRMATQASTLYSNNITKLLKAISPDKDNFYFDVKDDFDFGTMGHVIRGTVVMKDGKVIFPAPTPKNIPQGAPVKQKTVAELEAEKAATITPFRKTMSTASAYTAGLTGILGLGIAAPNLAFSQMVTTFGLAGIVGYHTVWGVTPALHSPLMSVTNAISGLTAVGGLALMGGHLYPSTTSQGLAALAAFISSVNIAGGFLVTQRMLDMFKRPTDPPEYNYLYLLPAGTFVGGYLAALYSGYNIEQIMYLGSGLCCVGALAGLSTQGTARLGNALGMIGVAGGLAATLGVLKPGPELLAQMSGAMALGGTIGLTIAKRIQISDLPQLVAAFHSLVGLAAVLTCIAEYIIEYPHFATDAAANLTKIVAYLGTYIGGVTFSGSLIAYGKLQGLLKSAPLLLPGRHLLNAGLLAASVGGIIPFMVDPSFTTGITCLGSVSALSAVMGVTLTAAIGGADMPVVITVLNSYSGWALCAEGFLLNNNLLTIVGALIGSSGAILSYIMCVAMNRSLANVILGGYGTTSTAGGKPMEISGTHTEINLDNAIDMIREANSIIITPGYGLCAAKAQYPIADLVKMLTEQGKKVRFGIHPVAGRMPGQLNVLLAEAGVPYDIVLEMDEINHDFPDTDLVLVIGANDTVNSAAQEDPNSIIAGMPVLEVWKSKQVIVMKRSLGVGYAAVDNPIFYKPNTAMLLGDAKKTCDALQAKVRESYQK
Chain of UniProt Q13469 (Q13469 whole entry, looked up): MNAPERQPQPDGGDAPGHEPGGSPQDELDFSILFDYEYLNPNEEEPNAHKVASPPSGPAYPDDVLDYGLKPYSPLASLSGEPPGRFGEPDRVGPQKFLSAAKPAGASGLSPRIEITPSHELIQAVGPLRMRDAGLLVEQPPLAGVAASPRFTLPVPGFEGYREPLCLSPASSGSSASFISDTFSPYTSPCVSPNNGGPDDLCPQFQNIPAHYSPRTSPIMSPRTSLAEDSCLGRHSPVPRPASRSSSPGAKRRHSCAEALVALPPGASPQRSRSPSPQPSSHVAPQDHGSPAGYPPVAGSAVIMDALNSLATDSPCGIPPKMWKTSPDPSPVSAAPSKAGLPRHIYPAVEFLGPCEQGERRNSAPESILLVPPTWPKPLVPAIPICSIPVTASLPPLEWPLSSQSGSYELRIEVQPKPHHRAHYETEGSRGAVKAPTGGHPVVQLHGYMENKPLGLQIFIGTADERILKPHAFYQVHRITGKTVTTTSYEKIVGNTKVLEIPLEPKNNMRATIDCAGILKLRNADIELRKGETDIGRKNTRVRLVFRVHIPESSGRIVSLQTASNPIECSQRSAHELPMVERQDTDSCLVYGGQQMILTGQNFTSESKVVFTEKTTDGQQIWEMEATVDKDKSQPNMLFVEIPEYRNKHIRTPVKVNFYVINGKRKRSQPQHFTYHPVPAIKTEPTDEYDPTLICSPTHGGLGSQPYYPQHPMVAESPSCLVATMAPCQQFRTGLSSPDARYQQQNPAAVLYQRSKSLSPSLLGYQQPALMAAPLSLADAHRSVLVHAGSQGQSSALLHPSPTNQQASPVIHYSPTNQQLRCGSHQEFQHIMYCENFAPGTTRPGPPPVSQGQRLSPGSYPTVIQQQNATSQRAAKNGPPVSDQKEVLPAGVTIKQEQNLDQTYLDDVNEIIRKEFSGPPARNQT
Chain of UniProt Q9UI09 (Q9UI09 whole entry, looked up): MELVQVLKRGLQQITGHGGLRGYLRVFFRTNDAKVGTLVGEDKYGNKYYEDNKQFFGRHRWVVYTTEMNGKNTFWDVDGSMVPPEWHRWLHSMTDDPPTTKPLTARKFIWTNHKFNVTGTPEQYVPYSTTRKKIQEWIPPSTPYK
Chain of UniProt Q9H3P2 (Q9H3P2 whole entry, looked up): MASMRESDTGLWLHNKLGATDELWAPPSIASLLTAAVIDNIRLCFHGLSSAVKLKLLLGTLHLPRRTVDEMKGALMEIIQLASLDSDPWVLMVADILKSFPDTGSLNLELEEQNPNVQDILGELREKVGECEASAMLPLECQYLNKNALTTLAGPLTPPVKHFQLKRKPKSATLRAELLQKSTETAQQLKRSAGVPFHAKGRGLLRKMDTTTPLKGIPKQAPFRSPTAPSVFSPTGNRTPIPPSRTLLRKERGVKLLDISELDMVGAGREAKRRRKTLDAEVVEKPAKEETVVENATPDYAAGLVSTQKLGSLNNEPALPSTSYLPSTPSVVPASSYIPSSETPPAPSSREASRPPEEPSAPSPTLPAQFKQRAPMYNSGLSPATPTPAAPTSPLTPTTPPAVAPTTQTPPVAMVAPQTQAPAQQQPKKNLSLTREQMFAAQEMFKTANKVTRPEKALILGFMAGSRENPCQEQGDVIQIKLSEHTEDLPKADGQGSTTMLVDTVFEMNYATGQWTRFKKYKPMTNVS
Chain of UniProt Q9NRP0 (Q9NRP0 whole entry, looked up): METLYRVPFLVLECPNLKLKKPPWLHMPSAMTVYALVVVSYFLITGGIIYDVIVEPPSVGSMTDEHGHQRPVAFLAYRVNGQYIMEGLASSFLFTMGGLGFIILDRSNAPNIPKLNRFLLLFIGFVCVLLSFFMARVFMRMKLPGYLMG
Chain of UniProt Q86WC4 (Q86WC4 whole entry, looked up): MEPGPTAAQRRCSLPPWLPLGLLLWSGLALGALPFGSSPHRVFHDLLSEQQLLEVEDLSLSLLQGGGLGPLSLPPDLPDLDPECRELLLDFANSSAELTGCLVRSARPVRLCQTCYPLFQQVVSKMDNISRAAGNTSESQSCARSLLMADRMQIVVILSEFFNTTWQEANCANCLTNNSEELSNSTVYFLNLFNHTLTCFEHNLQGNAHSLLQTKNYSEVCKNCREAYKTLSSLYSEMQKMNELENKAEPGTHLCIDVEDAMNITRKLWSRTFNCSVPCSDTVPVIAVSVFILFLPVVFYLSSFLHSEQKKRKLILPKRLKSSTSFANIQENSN
Chain of UniProt O75323 (O75323 whole entry, looked up): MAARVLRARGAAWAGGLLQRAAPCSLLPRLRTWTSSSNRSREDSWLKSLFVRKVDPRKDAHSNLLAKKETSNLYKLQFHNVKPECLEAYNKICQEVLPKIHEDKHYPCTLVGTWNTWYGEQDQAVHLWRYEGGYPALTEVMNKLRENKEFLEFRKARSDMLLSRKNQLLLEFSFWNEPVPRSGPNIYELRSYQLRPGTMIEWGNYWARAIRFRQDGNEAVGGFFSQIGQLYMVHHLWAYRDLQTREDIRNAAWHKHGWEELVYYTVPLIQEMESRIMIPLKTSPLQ
Chain of UniProt Q9HAN9 (Q9HAN9 whole entry, looked up): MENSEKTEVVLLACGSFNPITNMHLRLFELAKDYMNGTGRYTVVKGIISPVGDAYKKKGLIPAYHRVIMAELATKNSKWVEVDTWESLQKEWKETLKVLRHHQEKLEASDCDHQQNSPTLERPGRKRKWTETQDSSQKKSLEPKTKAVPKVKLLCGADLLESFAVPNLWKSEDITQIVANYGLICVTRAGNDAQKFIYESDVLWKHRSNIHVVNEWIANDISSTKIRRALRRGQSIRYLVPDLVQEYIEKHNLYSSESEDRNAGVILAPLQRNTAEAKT
Chain of UniProt Q9Y2X3 (Q9Y2X3 whole entry, looked up): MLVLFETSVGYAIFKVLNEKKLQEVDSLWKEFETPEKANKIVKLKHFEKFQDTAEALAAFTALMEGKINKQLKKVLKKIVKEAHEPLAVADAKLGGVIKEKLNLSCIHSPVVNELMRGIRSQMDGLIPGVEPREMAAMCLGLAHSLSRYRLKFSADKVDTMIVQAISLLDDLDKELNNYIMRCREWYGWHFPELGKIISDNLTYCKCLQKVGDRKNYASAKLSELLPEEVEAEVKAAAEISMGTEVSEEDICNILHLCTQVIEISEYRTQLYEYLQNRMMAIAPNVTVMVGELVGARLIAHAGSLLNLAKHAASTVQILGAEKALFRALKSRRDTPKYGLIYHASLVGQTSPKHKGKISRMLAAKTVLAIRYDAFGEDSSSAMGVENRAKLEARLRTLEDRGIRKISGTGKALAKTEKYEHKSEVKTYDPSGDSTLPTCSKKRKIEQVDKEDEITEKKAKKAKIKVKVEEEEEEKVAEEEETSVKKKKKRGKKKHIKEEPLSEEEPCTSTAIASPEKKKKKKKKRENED
Chain of UniProt Q8WX92 (Q8WX92 whole entry, looked up): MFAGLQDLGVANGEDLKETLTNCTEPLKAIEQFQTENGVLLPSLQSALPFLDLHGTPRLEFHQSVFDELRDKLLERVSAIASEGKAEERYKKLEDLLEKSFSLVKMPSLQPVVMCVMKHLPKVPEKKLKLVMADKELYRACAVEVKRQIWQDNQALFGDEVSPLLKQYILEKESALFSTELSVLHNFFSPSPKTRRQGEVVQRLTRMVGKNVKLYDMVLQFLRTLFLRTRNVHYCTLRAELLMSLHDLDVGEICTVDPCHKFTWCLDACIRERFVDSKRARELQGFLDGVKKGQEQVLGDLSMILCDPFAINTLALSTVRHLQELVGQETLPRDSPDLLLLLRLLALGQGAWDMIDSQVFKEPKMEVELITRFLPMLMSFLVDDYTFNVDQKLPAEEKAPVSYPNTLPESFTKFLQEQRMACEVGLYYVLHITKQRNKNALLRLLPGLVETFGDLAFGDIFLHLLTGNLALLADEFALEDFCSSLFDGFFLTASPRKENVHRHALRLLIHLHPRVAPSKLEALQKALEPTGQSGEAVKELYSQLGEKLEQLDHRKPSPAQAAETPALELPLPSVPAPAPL

Row | Target | log2 fold change
1 | NELFB isoform 2 (UniProt Q8WX92) | -0.034 (inactive)
2 | MRPL50 (UniProt Q8N5N7) | 0.063 (inactive)
3 | MRPL46 (UniProt Q9H2W6) | 0.058 (inactive)
4 | NOP56 (UniProt O00567) | 0.233 (inactive)
5 | MTHFS (UniProt P49914) | 0.013 (inactive)
6 | MKNK1 (UniProt Q9BUB5) | 0.099 (inactive)
7 | NMNAT1 (UniProt Q9HAN9) | 0.354 (inactive)
8 | MT-ATP6 (UniProt P00846) | 0.06 (inactive)
9 | NFATC3 (UniProt Q12968) | 0.281 (inactive)
10 | NELFA (UniProt Q9H3P2) | 0.261 (inactive)
11 | OSTM1 (UniProt Q86WC4) | -0.015 (inactive)
12 | NDUFS8 (UniProt O00217) | -0.093 (inactive)
13 | MITD1 (UniProt Q8WV92) | 0.097 (inactive)
14 | NFX1 (UniProt Q12986) | 0.269 (inactive)
15 | NBN (UniProt O60934) | 0.006 (inactive)
16 | NDUFS7 (UniProt O75251) | -0.004 (inactive)
17 | NA, A0A096LPI6 | 0.007 (inactive)
18 | NSMCE2 (UniProt Q96MF7) | 0.076 (inactive)
19 | NIPSNAP2 (UniProt O75323) | -0.085 (inactive)
20 | MRPS10 (UniProt P82664) | 0.006 (inactive)

Row | Target | log2 fold change
21 | NNT (UniProt Q13423) | -0.053 (inactive)
22 | NEU1 (UniProt Q99519) | -0.012 (inactive)
23 | NOL11 (UniProt Q9H8H0) | 0.071 (inactive)
24 | MRPS25 (UniProt P82663) | 0.129 (inactive)
25 | MRPS5 (UniProt P82675) | 0.129 (inactive)
26 | NMT2 (UniProt O60551) | -0.04 (inactive)
27 | NEDD4L (UniProt Q96PU5) | 0.002 (inactive)
28 | NR2C2 isoform 2 (UniProt P49116) | 0.071 (inactive)
29 | P4HA2 (UniProt O15460) | 0.145 (inactive)
30 | OSTC (UniProt Q9NRP0) | -0.036 (inactive)
31 | NFATC2 (UniProt Q13469) | -0.047 (inactive)
32 | PAFAH1B2 (UniProt P68402) | 0.037 (inactive)
33 | NA, A0A0B4J2A0 | -0.005 (inactive)
34 | OXSM (UniProt Q9NWU1) | -0.018 (inactive)
35 | NDUFA12 (UniProt Q9UI09) | -0.061 (inactive)
36 | NOP58 (UniProt Q9Y2X3) | 0.304 (inactive)
37 | MSTO1 (UniProt Q9BUK6) | -0.029 (inactive)
38 | MRPS27 isoform 2 (UniProt Q92552) | 0.069 (inactive)
39 | MYL12B (UniProt O14950) | 0.009 (inactive)

Compound: CNc1nc(-c2ccc3c(N)n[nH]c3c2)cc(N2C[C@@H](C(=O)NC3CCCCC3)CC[C@H]2C)n1
Assay: as above
In short: as §1

Row | Target | log2 fold change
40 | NELFB isoform 2 (UniProt Q8WX92) | -0.005 (inactive)
41 | MRPL50 (UniProt Q8N5N7) | -0.065 (inactive)
42 | MRPL46 (UniProt Q9H2W6) | 0.115 (inactive)
43 | NOP56 (UniProt O00567) | -0.028 (inactive)
44 | MTHFS (UniProt P49914) | -0.004 (inactive)
45 | MKNK1 (UniProt Q9BUB5) | 0.051 (inactive)
46 | NMNAT1 (UniProt Q9HAN9) | 0.02 (inactive)
47 | MT-ATP6 (UniProt P00846) | -0.176 (inactive)
48 | NFATC3 (UniProt Q12968) | -0.539 (active)
49 | NELFA (UniProt Q9H3P2) | -0.014 (inactive)
50 | OSTM1 (UniProt Q86WC4) | -0.086 (inactive)
51 | NDUFS8 (UniProt O00217) | 0.017 (inactive)
52 | MITD1 (UniProt Q8WV92) | -0.112 (inactive)
53 | NFX1 (UniProt Q12986) | -0.237 (inactive)
54 | NBN (UniProt O60934) | 0.049 (inactive)
55 | NDUFS7 (UniProt O75251) | -0.048 (inactive)
56 | NA, A0A096LPI6 | -0.055 (inactive)
57 | NSMCE2 (UniProt Q96MF7) | -0.076 (inactive)
58 | NIPSNAP2 (UniProt O75323) | -0.08 (inactive)
59 | MRPS10 (UniProt P82664) | 0.097 (inactive)

Row | Target | log2 fold change
60 | NNT (UniProt Q13423) | -0.036 (inactive)
61 | NEU1 (UniProt Q99519) | -0.011 (inactive)
62 | NOL11 (UniProt Q9H8H0) | 0.002 (inactive)
63 | MRPS25 (UniProt P82663) | 0.233 (inactive)
64 | MRPS5 (UniProt P82675) | 0.161 (inactive)
65 | NMT2 (UniProt O60551) | -0.027 (inactive)
66 | NEDD4L (UniProt Q96PU5) | -0.059 (inactive)
67 | NR2C2 isoform 2 (UniProt P49116) | -0.044 (inactive)
68 | P4HA2 (UniProt O15460) | 0.016 (inactive)
69 | OSTC (UniProt Q9NRP0) | -0.004 (inactive)
70 | NFATC2 (UniProt Q13469) | -0.382 (active)
71 | PAFAH1B2 (UniProt P68402) | 0.078 (inactive)
72 | NA, A0A0B4J2A0 | -0.022 (inactive)
73 | OXSM (UniProt Q9NWU1) | -0.033 (inactive)
74 | NDUFA12 (UniProt Q9UI09) | 0.031 (inactive)
75 | NOP58 (UniProt Q9Y2X3) | -0.01 (inactive)
76 | MSTO1 (UniProt Q9BUK6) | 0.235 (active)
77 | MRPS27 isoform 2 (UniProt Q92552) | 0.108 (inactive)
78 | MYL12B (UniProt O14950) | -0.041 (inactive)
